# Compound activity (PubChem)
# Hits are enriched below; roughly 3.4% of the tested compounds scored in any of these assays.
# PLCg1 inh – blocks human PLC-gamma1 enzyme activity | P19174 | purified PLC-gamma1, fluorogenic substrate, fluorescence | hit rate 0.84% among 370,000 | inhibition, % at 12.2 µM; in the data active = inhibition above about 9.5%
# HGIII-sPLA2 inh – Blocks human group III sPLA2 activity; hit rate 0.56% among 370,000; AID 743126; QFRET BODIPY PC-A2 liposome hydrolysis, fluorescence; inhibition, % at 12.2 µM;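 active = inhibition above mean plus 3 SD of compounds lying within the high and low control bounds, cut at about 19% in these data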;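 note: 0% = median of test compound wells and 100% = no enzyme DMSO wells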
# proKLK7 act – activates the human kallikrein-7 zymogen; P49862; purified proKLK7, EDANS-DABCYL substrate fluorescence; 100% is mature enzyme control, 0% vehicle; activation, % at 7 µM; hit rate 0.9% among 370,000; AID 652039;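 active = activation above the mean of all tested compounds plus 3 SD, computed per campaign excluding outliers beyond control limits, cut at about 13% in these data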
# ADAM10 inh – ADAM10 inhibition, QFRET primary screen | O14672 | inhibition, % at 7 µM | AID 720582 | hit rate 0.62% among 370,000 | recombinant ADAM10, EDANS/DABCYL FRET peptide cleavage, 3 h;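 active = inhibition above a per-campaign cutoff equal to the mean of compounds falling between control-based bounds plus 3 SD, cut at about 20% in these data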;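 note: 0% = DMSO wells while the 100% control is not disclosed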
# ADAM17 inh – ADAM17 inhibition, QFRET primary screen. P78536. recombinant ADAM17, EDANS/DABCYL FRET peptide cleavage. inhibition, % at 6.95 µM. hit rate 0.83% among 370,000. AID 720648;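 active = inhibition above the mean of compounds lying between control limits plus 3 SD, set per campaign, cut at about 8.5% in these data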;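 note: 0% = DMSO-only wells as the low control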
# PLC-beta3 inh – blocks human PLC-beta3 enzyme activity; inhibition, % at 12.2 µM; hit rate 0.18% among 370,000; Q01970; Purified PLC-beta3, fluorogenic substrate, fluorescence; AID 720704; in the data active = inhibition above about 11%;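 note: 0% = median of compound wells on plate and 100% = full blocker control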
# Target sequence (Q01970 whole entry, looked up): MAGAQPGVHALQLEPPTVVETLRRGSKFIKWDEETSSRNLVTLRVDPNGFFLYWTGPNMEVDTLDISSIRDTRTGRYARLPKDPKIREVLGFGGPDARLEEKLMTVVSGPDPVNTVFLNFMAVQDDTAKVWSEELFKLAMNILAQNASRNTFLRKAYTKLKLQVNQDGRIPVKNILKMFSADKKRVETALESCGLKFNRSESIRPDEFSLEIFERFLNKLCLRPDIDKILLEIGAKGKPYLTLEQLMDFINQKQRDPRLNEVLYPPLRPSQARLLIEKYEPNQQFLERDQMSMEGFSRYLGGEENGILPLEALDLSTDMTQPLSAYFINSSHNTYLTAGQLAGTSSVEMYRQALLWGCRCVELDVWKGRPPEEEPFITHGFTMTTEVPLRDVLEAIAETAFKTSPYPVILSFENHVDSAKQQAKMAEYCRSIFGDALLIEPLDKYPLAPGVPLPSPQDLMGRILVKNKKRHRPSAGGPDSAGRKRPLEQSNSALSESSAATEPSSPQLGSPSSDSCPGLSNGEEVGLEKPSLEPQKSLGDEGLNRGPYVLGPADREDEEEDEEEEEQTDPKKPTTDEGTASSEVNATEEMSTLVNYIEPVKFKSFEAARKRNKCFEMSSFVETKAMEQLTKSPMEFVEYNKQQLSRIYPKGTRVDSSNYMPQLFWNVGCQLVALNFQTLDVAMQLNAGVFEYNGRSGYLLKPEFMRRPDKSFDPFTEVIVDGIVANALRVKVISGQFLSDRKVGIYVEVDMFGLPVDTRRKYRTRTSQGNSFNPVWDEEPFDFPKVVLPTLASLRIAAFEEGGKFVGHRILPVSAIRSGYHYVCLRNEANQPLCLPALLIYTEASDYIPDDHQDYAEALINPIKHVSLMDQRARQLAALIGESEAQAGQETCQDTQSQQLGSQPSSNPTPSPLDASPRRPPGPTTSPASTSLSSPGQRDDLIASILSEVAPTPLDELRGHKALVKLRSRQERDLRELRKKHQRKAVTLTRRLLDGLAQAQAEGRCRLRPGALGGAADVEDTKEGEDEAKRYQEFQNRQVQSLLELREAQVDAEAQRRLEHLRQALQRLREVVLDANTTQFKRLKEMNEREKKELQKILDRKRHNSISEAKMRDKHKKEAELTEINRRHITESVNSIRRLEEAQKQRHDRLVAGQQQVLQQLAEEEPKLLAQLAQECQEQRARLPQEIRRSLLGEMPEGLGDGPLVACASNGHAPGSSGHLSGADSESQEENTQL
# ADAM10 counter – counter-screen for ADAM17 exosite inhibitors: inhibitors of human ADAM10. shares compounds with ADAM17 inh. recombinant ADAM10, EDANS/DABCYL FRET peptide cleavage, 3 h. inhibition, % at 6.95 µM. hit rate 47% among 2,900. AID 743256;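 active = mean inhibition over the triplicate runs exceeds the activity threshold set in the earlier primary screen, cut at about 20% in these data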;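 note: 0% = DMSO wells and 100% = marimastat wells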
# ADAM17 confirm – human ADAM17 inhibition, confirmation; shares compounds with ADAM17 inh; recombinant ADAM17, EDANS/DABCYL QFRET peptide cleavage; inhibition, % at 6.95 µM; hit rate 65% among 2,900; AID 743257;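 active = mean inhibition across replicates above the hit cutoff set in the primary screen, cut at about 8.5% in these data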;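 note: 0% = DMSO wells and 100% = marimastat wells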
# Active calls of the source: *; . = no result given.
SMILES,PLCg1 inh,HGIII-sPLA2 inh,proKLK7 act,ADAM10 inh,ADAM17 inh,PLC-beta3 inh,ADAM10 counter,ADAM17 confirm
O=C(COc1ccc(S(=O)(=O)N2CCOCC2)cc1)NC1CCCC1,5.8,3.4,-1.1,-4.6,-4.6,0.5,.,.
O=S(=O)(c1ccccc1)N1CCN=C1SCc1cccc(Cl)c1,6.5,-0.6,0.2,14.7,9.3*,3.3,7.5,9.7*
CCC[C@H]1[C@@H](OC(=O)NCc2cccs2)CC[C@@]23CCCN2C(=O)CCC[C@@H]13,3.1,3.9,.,4.0,4.1,2.4,.,.
Cc1csc(NC(=O)CCn2c(=O)oc3ccc(Cl)cc32)n1,4.3,0.8,0.1,-5.6,8.7*,-7.0,-2.9,1.2
COc1ccc(CCN(Cc2cccs2)S(=O)(=O)c2ccc(F)cc2)cc1OC,6.5,-10.2,-0.3,19.1,15.2*,0.0,9.8,7.0
Cc1nc(C)c(-c2nnc(-c3ccc(C(C)(C)C)cc3)o2)cc1C(=O)NN,4.0,7.2,-0.1,13.5,10.1*,4.3,1.5,5.1
COC(=O)Cc1nnn2c1[C@H](C)[C@H](c1ccccc1Br)OC[C@@H]2c1ccccc1,-1.5,-1.1,-0.4,5.1,0.4,-1.1,.,.
N#CCSc1nnc(COc2ccccc2)n1-c1ccccc1,-10.8,-2.1,-0.1,16.0,10.8*,5.2,-4.4,-2.1
O=C(Nc1cccc(F)c1)NC1CCN(Cc2ccccc2)CC1,7.5,-9.1,-0.3,-6.6,2.8,0.2,.,.
Cc1ccc(/C=C/C(=O)Nc2ccc(Oc3ccccc3)cc2)o1,-15.0,2.3,0.3,17.6,12.9*,-21.5,13.7,11.2*
CCO[C@@H]1OC(C(=O)N2CCN(Cc3ccc4c(c3)OCO4)CC2)=C[C@H](c2ccc3c(c2)OCO3)[C@H]1CCCO,3.3,-8.1,1.1,8.2,3.1,2.3,.,.
CCN(c1ccccc1)S(=O)(=O)c1c[nH]c2ccc([N+](=O)[O-])cc12,-0.6,-41.0,-0.2,6.2,9.3*,-1.4,31.7*,16.5*
CCOc1ccc(CCNC(=O)COC(=O)c2ccc(OC)c(OC)c2OC)cc1OCC,-0.1,1.1,0.1,-3.2,-3.1,-4.1,.,.
CN(C)S(=O)(=O)c1cc(NC(=O)COC(=O)Cc2cccc3ccccc23)ccc1Cl,3.1,-65.8,-0.1,16.2,8.8*,1.6,27.4*,17.3*
CSc1nc(O)c(C(c2ccc(O)cc2)c2c(O)nc(SC)[nH]c2=O)c(=O)[nH]1,-0.3,3.9,-0.1,0.2,-1.4,-2.4,.,.
CCc1nc2c(OCCC3CCCCC3)cccn2c1N(C)C(=O)c1cccs1,6.2,5.9,0.0,17.2,9.4*,5.1,21.1*,11.6*
OCCCn1c(C2CCCN2c2nc(-c3ccc(Cl)cc3)cs2)nc2cc(Cl)c(Cl)cc21 (stereo unspecified),4.3,-3.4,-0.9,18.9,9.1*,5.7,26.9*,12.3*
O=C(Oc1ccc(Br)cc1C(=O)/C=C/c1ccccc1F)c1ccco1,-15.8,-21.4,0.7,19.6,10.7*,-31.9,11.0,5.3
CC(C)CNc1cccc2c1S(=O)(=O)N[C@@H](Cc1ccccc1)CO2,1.7,-6.3,-0.1,-6.0,0.4,1.8,.,.
CC1=C([N+](=O)[O-])C(c2ccccc2)C2=C(N1)c1ccccc1C2=O (stereo unspecified),2.5,6.2,0.7,5.4,1.1,-1.8,.,.
C[C@H](NC(=O)c1nc[nH]c1C(=O)NC1CCN(C(=O)OC(C)(C)C)CC1)C(=O)OC(C)(C)C,-0.5,-2.1,-0.3,-1.3,-1.2,1.7,.,.
CCCCC(=O)N(C)c1c(CC)nc2c(OCC3CCCCC3)cccn12,1.3,7.9,0.6,4.5,9.7*,-0.1,0.2,2.6
COc1cc(-c2coc3c(C(=O)NCc4cccc(Cl)c4)cccc23)ccc1O,-1.3,-15.0,0.5,15.2,8.6*,2.7,27.5*,12.6*
COC(=O)c1cc2c(c3c4cc(C#N)ccc4n(S(=O)(=O)c4ccc(C)cc4)c13)C(=O)N(C)C2,-20.8,3.6,-0.1,-16.4,-5.7,-27.6,.,.
CCOc1ccc(NC(=S)Nc2cc(C)[nH]n2)cc1,0.8,6.2,-0.3,0.6,-3.3,-4.5,.,.
SMILES,PLCg1 inh,HGIII-sPLA2 inh,proKLK7 act,ADAM10 inh,ADAM17 inh,PLC-beta3 inh,ADAM10 counter,ADAM17 confirm
CC(=O)c1ccc(Sc2ccccc2)c([N+](=O)[O-])c1,2.1,-2.5,-0.3,4.9,3.3,0.4,.,.
CCCCC[C@@H](C)N1C[C@@H](COCc2ccccc2)Oc2cc(N3CCC[C@H]3CO)ccc2S1(=O)=O,-0.9,-12.6,-0.9,17.6,9.9*,-3.3,23.2*,15.2*
CCOC(=O)C1=CCN(S(=O)(=O)c2ccccc2C)C1c1ccc(Cl)c(Cl)c1 (stereo unspecified),7.0,-2.5,1.0,16.3,12.9*,-0.6,11.2,7.4
CCN(CC(O)CON=C1c2ccccc2-c2ccccc21)S(=O)(=O)c1ccc(C)cc1 (stereo unspecified),-9.2,-48.6,-3.3,17.0,9.4*,-6.5,22.3*,16.9*
CCc1noc(C)c1C(=O)OC(C)C(=O)Nc1ccc2c(c1)OCO2 (stereo unspecified),8.2,2.4,-0.5,-11.5,8.8*,-4.8,14.7,12.8*
Cc1csc2ncnc(N3CCN(C(=O)Nc4ccc(OC(F)(F)F)cc4)CC3)c12,1.2,3.3,1.0,-6.5,4.0,-6.7,.,.
COC(=O)[C@]12C[C@H](CC(=O)NCCCCc3ccccc3)C(=O)N(Cc3ccco3)C1=C[C@H](COCc1ccccc1)O[C@@H]2C,-2.1,-17.1,-0.1,6.9,1.9,-3.1,.,.
OCOCCCn1c(C2CCCN2c2nc(-c3ccc(F)cc3)cs2)nc2cc(Cl)c(N3CCCCC3)cc21 (stereo unspecified),-2.6,-17.7,-0.7,15.2,10.0*,-7.6,16.3,8.7*
O=C(COC(=O)c1cc(-c2cccs2)nn1-c1ccccc1)Nc1cccc([N+](=O)[O-])c1,1.4,-1.1,0.2,-5.5,-1.9,-2.3,.,.
COc1cc(C(C)=O)ccc1OCC(O)CN(CCO)Cc1ccccc1 (stereo unspecified),-0.5,4.9,-0.1,-4.3,-7.3,-6.0,.,.
CC[C@]12c3[nH]c4cc(CCC(=O)N(C)C)ccc4c3CCN1C(=O)[C@@H](CC(=O)NC(C)(C)C)C[C@@H]2C(=O)N1CCN(C(=O)C2CC2)CC1,0.5,2.6,0.0,-16.5,-1.2,1.1,.,.
CCCNc1nc2c(c(=O)[nH]c(=O)n2C)n1CCC(C)C,7.4,-4.3,0.0,4.5,8.8*,4.0,24.5*,13.0*
